The text below walks through data of PubChem BioAssay (NCI).

This is part of a sample that, as a whole, favours compounds with a hit. Of some 83,000 tested, about 20% had one in any assay.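 Values shown are percent growth following 48 h exposure of cells in 96-well plates to a single concentration of compound; below 10 was considered active.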 Unmarked numbers belong to inactive results. The source made the active and inactive calls.

Some test systems named below: BT-549 breast; MDA-MB-435 melanoma; SW-620 colon; MCF7 breast; HCT-116 colon; HCC-2998 colon; KM12 colon; T-47D breast.
Common to all, as to assay: NCI-60 one-dose screen, 48 h (100 = growth as untreated, 0 = no growth, -100 = all killed)
Details in all cases: 10 µM unless noted

`CC/C(=C(/CC)c1ccc(O)cc1)c1ccc(O)cc1`: the growth with BT-549 breast was 64.3%; with MDA-MB-435 melanoma, -18.7% (active); in the test on SW-620 colon, 44.6%; in the test on MCF7 breast it was 26.2%; with HCT-116 colon, 29.3%; in the test with HCC-2998 colon, 70.2%. Further, the growth in the test with KM12 colon was 44.1%.

For `Nc1ccc(C(=O)/C=C/c2ccccc2)cc1`, the growth is 61.1% in the test with BT-549 breast; 96.8% in the test with MDA-MB-435 melanoma; 103% in the test on SW-620 colon; 73.3% in the test with MCF7 breast; 60.3% in the test with HCT-116 colon; 100% in the test with HCC-2998 colon. Also, the growth in the test with KM12 colon was 74.2%.

For the compound `Cc1ccc2cccc(OC(=O)Nc3cccc(C(F)(F)F)c3)c2n1`, the growth in the test on BT-549 breast was 108%; in the test on MDA-MB-435 melanoma it was 91.3%; with SW-620 colon it was 58%; with MCF7 breast, 72.2%; in the test on HCT-116 colon it was 38%; in the test with HCC-2998 colon, 87.6%. The growth with KM12 colon is 44.5%.

With `CCOC(=O)C1=C(C(=O)c2ccccc2)C(c2cccc([N+](=O)[O-])c2)C(C(=O)c2ccccc2)=C(C(=O)OCC)N1`, the growth in the test on BT-549 breast was 89.9%; with MDA-MB-435 melanoma it was 91.6%; in the test with SW-620 colon it was 70.2%; in the test with MCF7 breast, 13%; with HCT-116 colon, 37.5%; in the test on HCC-2998 colon, 105%. Also, the growth with KM12 colon is 75.8%.

On to `CN(Cc1ccccc1)c1ccc(SC#N)cc1`, for which the growth is 43.9% with BT-549 breast; 94.7% in the test with MDA-MB-435 melanoma; 85.3% with SW-620 colon; 76.3% with MCF7 breast; 39.5% with HCT-116 colon; 89.8% with HCC-2998 colon. In addition, the growth in the test with KM12 colon is 40.4%.

On to `O=C(Cc1nc2cc(Cl)c(Cl)cc2nc1CC(=O)c1ccccc1)c1ccccc1`, for which the growth was 52% in the test with BT-549 breast; 67.4% in the test on MDA-MB-435 melanoma; 92.6% in the test with SW-620 colon; 9.51% (active) with MCF7 breast; 56.8% with HCT-116 colon; 92.8% in the test with HCC-2998 colon. Also, in the test with KM12 colon, the growth was 77.3%.

For `S=C(SSC(=S)N1CCOCC1)N1CCOCC1`, the growth in the test with BT-549 breast is 141%; in the test with MDA-MB-435 melanoma, 53.6%; in the test with SW-620 colon it was -57.5% (active); in the test with MCF7 breast, 66.5%; in the test on HCT-116 colon, 40.1%; in the test on HCC-2998 colon, 49.6%. Further, the growth in the test with KM12 colon was 69.5%.

On to `COC1CC(C)C(OC)c2cc(O)cc(c2O)NC(=O)/C(C)=C/C=C\C(C)C(OC(N)=O)/C(C)=C\C(C)C1OC` (centres undefined), for which the growth in the test with BT-549 breast was -44.8% (active); in the test with MDA-MB-435 melanoma, 12.7%; in the test on SW-620 colon, 2.74% (active); in the test with MCF7 breast, 20.8%; in the test on HCT-116 colon, -92.8% (active); in the test with HCC-2998 colon it was -11.6% (active). Further, the growth with KM12 colon is -46.4% (active).

On to `O/N=C1\c2ccccc2-c2ccc(F)cc21`, for which the growth in the test on BT-549 breast is 97.4%; with MDA-MB-435 melanoma, 114%; in the test with SW-620 colon, 112%; in the test on MCF7 breast, 25.6%; in the test on HCT-116 colon, 98.3%; with HCC-2998 colon, 95.1%.

For the compound `CCCCCCCCc1cc(Cl)c(O)c(Cl)c1`, the growth in the test with BT-549 breast is 116%; in the test with MDA-MB-435 melanoma it was 102%; with SW-620 colon it was 117%; in the test on MCF7 breast, 118%; in the test on HCT-116 colon it was 103%; with HCC-2998 colon, 112%. In addition, the growth in the test on KM12 colon was 101%.

In the case of `CN(C)CC(C)(CN(C)C)C(=O)/C=C/c1c(Cl)cccc1Cl`, the growth with BT-549 breast was 51.1%; with MDA-MB-435 melanoma, 13.1%; in the test with SW-620 colon, 4.63% (active); with MCF7 breast, -60.9% (active); in the test with HCT-116 colon, -41.2% (active); with HCC-2998 colon, 37.2%. For the same compound, the growth in the test on KM12 colon was -25.7% (active).

On to `CN(C)c1ccc(/C=C/c2cc[n+](C)c(/C=C/c3ccc(N(C)C)cc3)c2)cc1`, for which the growth is 18.9% in the test on BT-549 breast; -48.7% (active) in the test with MDA-MB-435 melanoma; 9.01% (active) in the test on SW-620 colon; -6.46% (active) in the test with MCF7 breast; 9.38% (active) with HCT-116 colon; 12.4% in the test with HCC-2998 colon. In addition, in the test on KM12 colon, the growth was -55.6% (active).

For `O=[N+]([O-])C=C(c1ccccc1)c1ccccc1`, the growth in the test on T-47D breast is 66.2%; with MDA-MB-435 melanoma, 23.7%; with MCF7 breast it was 84.8%; with HCT-116 colon, 64%; in the test on HCC-2998 colon, 87.3%; in the test on KM12 colon, 66.4%.

Take `CC(=O)N1CC(=O)NC1=S`: the growth in the test on BT-549 breast was 103%; with MDA-MB-435 melanoma, 98.3%; in the test on SW-620 colon, 102%; in the test on MCF7 breast, 94.1%; in the test on HCT-116 colon it was 102%; in the test with HCC-2998 colon it was 95%. In the test on KM12 colon, the growth was 103%.

For `CCCCCCCCCCCC[S+](C)CC(=O)[O-]` (centres undefined), the growth in the test on BT-549 breast was -29.2% (active); in the test with MDA-MB-435 melanoma it was 47.2%; with SW-620 colon, 69.9%; in the test on MCF7 breast, 58.2%; in the test on HCT-116 colon, 45.5%; with HCC-2998 colon, 34.4%. Moreover, the growth in the test on KM12 colon is 30.7%.

Regarding `CCCOC(=O)c1nc(N(CC2CCCCC2)C(=O)NC)sc1/N=C/c1ccccc1`, the growth with T-47D breast was 15.2%; in the test with MDA-MB-435 melanoma, -46.9% (active); in the test with MCF7 breast, 3.21% (active); with HCT-116 colon, -25.6% (active); with HCC-2998 colon, -78.7% (active); in the test on KM12 colon, 7.21% (active).

In the case of `O=[N+]([O-])/C(=C/c1ccccc1)c1ccccc1`, the growth was 93% with BT-549 breast; 107% with MDA-MB-435 melanoma; 107% in the test on SW-620 colon; 97.4% with MCF7 breast; 96.5% in the test with HCT-116 colon; 94.1% in the test on HCC-2998 colon. Moreover, the growth with KM12 colon was 107%.

As to `COc1cc(NCc2ccc3nc(N)nc(N)c3c2C)cc(OC)c1OC` (tested in a mixture with another compound), the growth is 56.1% with BT-549 breast; 33.1% in the test with MDA-MB-435 melanoma; 32.4% in the test on SW-620 colon; 21.3% in the test with MCF7 breast; 20.6% in the test on HCT-116 colon; 14.3% in the test on HCC-2998 colon. Also, the growth with KM12 colon is 14.8%.

For the compound `CCc1cnc2ccccc2c1/C=C/c1ccc(N(C)C)cc1`, the growth in the test on MDA-MB-435 melanoma is 7.56% (active); in the test on SW-620 colon, 32.1%; in the test on MCF7 breast, 20%; in the test on HCT-116 colon, 24.6%; in the test with HCC-2998 colon, 68.4%; with KM12 colon it was 25.5%.

Consider `NNc1cccc([N+](=O)[O-])c1`, for which the growth in the test with MDA-MB-435 melanoma was 86.8%; in the test on SW-620 colon, 63.2%; in the test with MCF7 breast it was 106%; in the test with HCT-116 colon, 70.4%; in the test with HCC-2998 colon, 110%; in the test on KM12 colon, 52.5%.

On to `c1ccc(C2NCCNC2c2ccccc2)cc1` (centres undefined), for which the growth was 103% in the test on BT-549 breast; 102% in the test with MDA-MB-435 melanoma; 101% with SW-620 colon; 104% in the test with HCT-116 colon; 110% in the test on KM12 colon.

On to `Oc1ccc(Cl)cc1Cc1cc(Cl)ccc1O`, for which the growth in the test on BT-549 breast is 37.1%; in the test with MDA-MB-435 melanoma, 36.7%; in the test with SW-620 colon it was 26.9%; in the test on MCF7 breast it was 31.9%; in the test with HCT-116 colon, 2.45% (active); with HCC-2998 colon it was 50.7%. Further, the growth in the test on KM12 colon was 72.5%.

Take `CCOC(=O)c1c(C)[nH]c2ccc(O)cc12`: the growth is 100% with MDA-MB-435 melanoma; 105% in the test with SW-620 colon; 83.4% in the test with MCF7 breast; 103% in the test on HCT-116 colon; 107% with HCC-2998 colon; 86.4% with KM12 colon.

As to `O=[N+]([O-])c1cc(-c2ccccc2)c(O)c([N+](=O)[O-])c1`, the growth in the test with BT-549 breast is 52.2%; with MDA-MB-435 melanoma, 85.5%; in the test on SW-620 colon, 98.2%; in the test on MCF7 breast, 77%; with HCT-116 colon, 86.8%; in the test with KM12 colon it was 84.1%.

As to `O=[n+]1c2ccccc2n([O-])c2cc(Cl)ccc21`, the growth in the test on BT-549 breast is 74.7%; with MDA-MB-435 melanoma, 100%; with SW-620 colon, 53.2%; with MCF7 breast it was 28.2%; in the test on HCT-116 colon it was 28.7%; in the test on HCC-2998 colon, 93.5%. The growth in the test on KM12 colon is 79%.

Consider `O=[N+]([O-])c1ccc(N2CCN(Cc3ccccc3)CC2)c2c1no[n+]2[O-]`, for which the growth was -25.5% (active) with BT-549 breast; -28.9% (active) in the test on MDA-MB-435 melanoma; -68.2% (active) with SW-620 colon; 7.84% (active) with MCF7 breast; -86% (active) in the test on HCT-116 colon; -14.4% (active) with HCC-2998 colon. For the same compound, the growth with KM12 colon was -52.2% (active).

With `CN1CSC(=S)N(Cc2ccccc2)C1`, the growth in the test with BT-549 breast is 80.3%; with MDA-MB-435 melanoma, 77.9%; in the test on SW-620 colon, 35.4%; in the test with HCT-116 colon, 25.9%; in the test with KM12 colon, 40.8%.

With `O=[N+]([O-])c1ccc(Oc2ccccc2Cl)c([N+](=O)[O-])c1`, the growth in the test on MDA-MB-435 melanoma is 81.5%; with SW-620 colon, 39.9%; in the test on MCF7 breast, 89.4%; in the test with HCT-116 colon it was 88.2%; in the test on HCC-2998 colon, 112%; with KM12 colon, 89.2%.
